Laboratory results taken from article PMC4336329 (PLoS ONE, 2015).
The whole screen tested about 310,000 compounds, of which about 14,000 (4.5%) showed an effect of 50% or more. Effects have a minus sign here. The sample holds strong results, similar compounds and a random draw of the others, so the mix is not that of the screen.

Target: human ether-à-go-go-related gene (hERG) potassium channel (human, UniProt Q12809)
Test: primary screen, population patch clamp on CHO cells stably expressing hERG; higher = less effect of the substance
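Note: peak tail current of the secondary pulse compared with the same well before compound.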

Sequence of human ether-à-go-go-related gene (hERG) potassium channel (Q12809 whole entry, looked up): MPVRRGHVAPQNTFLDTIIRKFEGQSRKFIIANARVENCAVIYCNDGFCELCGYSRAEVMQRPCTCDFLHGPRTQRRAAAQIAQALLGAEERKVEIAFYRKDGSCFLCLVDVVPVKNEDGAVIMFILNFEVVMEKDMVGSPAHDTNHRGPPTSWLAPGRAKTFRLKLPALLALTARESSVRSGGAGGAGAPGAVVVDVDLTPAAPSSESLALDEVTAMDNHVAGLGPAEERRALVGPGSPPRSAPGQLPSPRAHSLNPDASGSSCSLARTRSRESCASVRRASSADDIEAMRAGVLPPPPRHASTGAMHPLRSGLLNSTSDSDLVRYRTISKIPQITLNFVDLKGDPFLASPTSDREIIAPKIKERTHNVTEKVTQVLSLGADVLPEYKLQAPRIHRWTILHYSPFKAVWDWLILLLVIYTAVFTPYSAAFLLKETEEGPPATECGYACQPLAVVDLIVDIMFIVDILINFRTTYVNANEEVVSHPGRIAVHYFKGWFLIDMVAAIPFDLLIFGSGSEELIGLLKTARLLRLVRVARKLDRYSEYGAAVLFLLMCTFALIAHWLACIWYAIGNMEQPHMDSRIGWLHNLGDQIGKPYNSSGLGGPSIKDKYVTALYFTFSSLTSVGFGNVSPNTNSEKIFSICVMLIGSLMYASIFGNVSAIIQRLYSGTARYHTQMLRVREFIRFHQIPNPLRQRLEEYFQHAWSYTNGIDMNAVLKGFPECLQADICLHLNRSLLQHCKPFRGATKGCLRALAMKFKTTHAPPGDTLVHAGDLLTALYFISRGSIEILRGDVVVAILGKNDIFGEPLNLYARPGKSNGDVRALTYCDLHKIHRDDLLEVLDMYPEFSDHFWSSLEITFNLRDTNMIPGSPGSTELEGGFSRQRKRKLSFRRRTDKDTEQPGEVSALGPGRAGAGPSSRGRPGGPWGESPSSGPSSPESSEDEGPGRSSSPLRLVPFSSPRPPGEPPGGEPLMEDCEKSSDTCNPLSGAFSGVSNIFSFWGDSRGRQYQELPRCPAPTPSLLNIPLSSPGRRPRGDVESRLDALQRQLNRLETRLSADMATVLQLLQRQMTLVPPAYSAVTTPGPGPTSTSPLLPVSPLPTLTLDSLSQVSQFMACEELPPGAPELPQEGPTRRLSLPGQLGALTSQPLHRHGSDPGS

SMILES	hERG current change (%, negative = inhibition) at 10uM
Cc1cc(NCCCn2ccnc2)n2ncc(-c3ccccc3)c2n1	-67.6%
O=C(NC1CCN(Cc2ccccc2)CC1)c1ccc2c(c1)OCCCO2	-37.1%
COC(=O)C1=C(C)N(Cc2ccccc2)C(=O)N[C@H]1c1cccc(C(F)(F)F)c1	-8.04%
O=C(NCC1CCCCC1)c1cccc(Br)c1	-3.31%
CCCn1c(N)c(C(=O)CSc2nnc(Cc3ccccc3)o2)c(=O)n(C)c1=O	-0.939%
CCOC(=O)C1CCN(C2=NC(=O)/C(=C/c3ccc(Cl)cc3)S2)CC1	-64.8%
Cc1cc(C)c(NC(=O)CSc2nnc(-c3ccco3)n2N)c(C)c1	-14.9%
COc1cc(OC)c(OC)cc1CN1CCCC(C(=O)N2CCCCC2)C1.O=C(O)C(=O)O (stereo not shown)	-1.45%
Cc1cc(Cl)cc(Cl)c1OCCCCN(C)C.O=C(O)C(=O)O	-43.7%
Cc1ccc(C(=O)Oc2cccc(NC(=O)c3ccccc3)c2)cc1C	19.2%
COc1ccc(C(=O)CSc2nnc(CNc3ccc(C)cc3C)n2Cc2ccco2)cc1	6.88%
Cc1ccc(CNCCCSc2nc(C)cc(C)n2)cc1.Cl	-52.3%
COc1ccc(-n2c(SCC#N)nnc2-c2cccnc2)cc1	-34%
COC(=O)c1sccc1NC(=O)Nc1ccccc1OC	-41.4%
CC(C)(C)N=C1NN=C(c2cc3ccccc3o2)CS1	-9.99%
COc1ccc(S(=O)(=O)Nc2ccccn2)cc1	13.8%
COc1cc(CN2CC3CC(C2)c2cccc(=O)n2C3)cc(OC)c1OC (stereo not shown)	-6.41%
COc1cccc(N2C(=O)C3CCCN3C2c2ccc(Cl)cc2)c1 (stereo not shown)	-1.05%
O=C(O)CC12C[C@H]3C[C@@H](C1)CC(n1ncc(N4CCN(c5ccccc5)CC4)c(Cl)c1=O)(C3)C2	6.36%
CCOc1ccc(CNCc2ccccc2Cl)cc1.Cl	-55.3%
CN(c1ccccc1)S(=O)(=O)c1cccc(C(=O)NCc2ccccc2CN2CCCC2)c1	-74.6%
CN(C)CCNC(=O)c1cc(Br)ccc1Cl	3.14%
CCC(C)NCCOCCOc1ccc(Cl)cc1Br.O=C(O)C(=O)O (stereo not shown)	-51.1%

SMILES	hERG current change (%, negative = inhibition) at 10uM
CN1CCN(Cc2nc(N)nc(Nc3ccc4c(c3)OCCO4)n2)CC1	-26.1%
CCc1nnc(NC(=O)CSc2nnc(-c3cccnc3)n2C)s1	13.6%
COc1ccccc1N1CCN(CC(=O)Nc2ccc(CN3CCCCC3)cc2)CC1.Cl	-11.5%
CC(=O)c1ccc(OCCCCOc2ccc(C(C)=O)cc2)cc1	21.4%
OCC[C@@H]1C[C@@H](O)[C@H](O)[C@@]2(CCCO2)O1	6.76%
CCCCN(CCCC)C(=O)CSc1nnc(-c2cc(OC)c(OC)c(OC)c2)o1	-58.5%
CCN1CCN(S(=O)(=O)c2cc(C(=O)O)ccc2Cl)CC1.Cl	-3.34%
O=c1c2ccccc2nc(-c2ccco2)n1/N=C/c1ccco1	13.1%
O=S(=O)(c1ccc(F)cc1)N1CCN(CCc2ccccc2)CC1	-8.48%
CC(C(=O)NC1CCCC1)N1CCN(S(=O)(=O)c2ccc(C(C)(C)C)cc2)CC1 (stereo not shown)	-19.8%
CC(NC(=O)[C@H](NC(=O)[C@@H]1Cc2ccccc2CN1)c1ccccc1)c1ccccc1 (stereo partly shown)	-32.9%
Cc1ccc(-n2c(N)c(C(=O)NCc3cccnc3)sc2=S)cc1	23.5%
O=C1C=C(c2cc3ccccc3s2)C[C@@H](c2ccc(F)cc2)C1	5.01%
Cc1ccc(C(=O)NC(=S)Nc2ccccc2C)cc1	-0.104%
O=C1c2ccccc2C(=O)C1(CO)c1ccccc1	27.7%
COCCNCCCOc1ccc(Cl)cc1Br.O=C(O)C(=O)O	-42%
CCn1cc(/C=C(/C#N)S(=O)(=O)c2ccccc2)cn1	-8.15%
O=C(NCc1ccccc1)C1CCCN(S(=O)(=O)c2ccc(Br)cc2)C1 (stereo not shown)	23.4%
CCOC(=O)COc1cc(O)c2c(=O)cc(-c3ccccc3)oc2c1	12%
O=S(=O)(c1ccc(OCC(O)CN2CCN(c3ccc(F)cc3)CC2)cc1)N1CCOCC1 (stereo not shown)	-18.2%
Cc1ccccc1Nc1nc(N)nc(COC(=O)CCNS(=O)(=O)c2ccccc2)n1	-9.32%
CCN(CC)S(=O)(=O)c1ccc(C)c(NC(=O)CNCCN(C(C)C)C(C)C)c1.O=C(O)C(=O)O	-75.5%
O=C(NCc1ncc(C(F)(F)F)cc1Cl)Nc1ccccc1	3.57%

SMILES	hERG current change (%, negative = inhibition) at 10uM
CC(=O)c1ccc(NC(=S)N(C)C2CCN(C)CC2)cc1	-4.16%
COc1cc(C)nc(N2CCC(C(=O)NC3CCCCC3)CC2)n1	-3.08%
CCn1c(SCC(=O)Nc2cc(C)on2)nnc1-c1ccc(S(=O)(=O)N2CCCC2)cc1	-1.7%
Cc1ccc(OCC(=O)N2CCN(C3=NS(=O)(=O)c4ccccc43)CC2)cc1	-60.8%
O=C(Cn1nc(-c2nn(CC(=O)c3ccccc3)c3[n+]2CCCCC3)[n+]2c1CCCCC2)c1ccccc1.[Br-]	12.8%
C#CCOCCOCCOCCNc1nc(N2CCN(C(=O)[C@H]([C@@H](C)CC)n3cc([C@@H](N)CC(C)C)nn3)CC2)nc(N2CCN(C(=O)[C@H](CCCCN)n3cc([C@@H](N)CC(C)C)nn3)CC2)n1.Cl	-10.1%
CN(C)c1ccc2c3c(ccc(N(C)C)c13)COC2	-34.8%
CCOC(=O)C1CCN(S(=O)(=O)c2ccc(OC)c(C(=O)N3CCCCCC3)c2)CC1	-12.5%
COc1ccc(C(=O)N2CCC(n3c(C)nc4cc(F)ccc43)CC2)cc1	-73.4%
C=CCc1ccccc1OCC(O)CN1CCOCC1 (stereo not shown)	13.1%
Cc1ccccc1OCC(=O)N(Cc1nc(-c2ccccc2)no1)C(C)C	-15%
COc1ccc(C(=O)Nc2c3c(nn2C(C)(C)C)CS(=O)(=O)C3)cc1OC	13.1%
COc1cccc(-c2ccc(NC(=O)C3CCCN(CCCn4cccn4)C3)cc2)c1 (stereo not shown)	-64.1%
CSc1ccc(CNC(=O)C2CCC(=O)N(CCc3cccc(F)c3)C2)cc1 (stereo not shown)	-77.1%
Cc1ccc(/C=N/N2CCN(c3ccccn3)CC2)cc1	2.68%
C/C(CCc1oc2ccc(Cl)cc2c1-c1ccc(C)o1)=N\O	22.9%
CCOc1ccc(Nc2ccc([N+](=O)[O-])c3nonc23)cc1	-53.9%
CCC(C)N(C(=O)COC(=O)CNC(=O)c1ccccc1F)C1CCS(=O)(=O)C1 (stereo not shown)	4.36%
Cc1ccc(C(=O)NCCNC(=O)CN2CCCC2)cc1	5.16%
Cl.O=C(CN1CCCC1)NCc1ccccc1	15.6%
Cc1ccc(C(=O)c2coc3ccc(O)c(CN(C)C)c23)cc1.Cl	-54.7%
Cc1ccc(S(=O)(=O)/N=C(\Sc2ccccc2)c2ccccc2)cc1	14.1%
COc1ccccc1C(=O)Nc1ccc(CN2CCCCC2)cc1	-28.4%

SMILES	hERG current change (%, negative = inhibition) at 10uM
COC(=O)c1ccc(CN2C(=O)NC3(CCCCC3)C2=O)cc1	11.2%
Cc1ccc(OCC(=O)N2CCN(C(=O)c3cccnc3)CC2)cc1	-4.29%
CC1(C)CN(c2ccc(N3CC(C)(C)C3=O)cc2)C1=O	4.66%
COc1ccc(-c2nc(C#N)c(N3CCC(C(N)=O)CC3)o2)cc1OC	-10.3%
CCOC(=O)c1c(CN2CCCCC2C)oc2ccc(OC)cc12.Cl (stereo not shown)	-58.9%
C=CCN1C(=O)/C(=C/C=C2/N(CC)c3ccc(S(=O)(=O)N(C)C)cc3N2CC)SC1=S	-56%
COc1cc(/C=C/C(=O)O)cc(S(=O)(=O)Nc2ccccc2Cl)c1OC	18.8%
CN1C2CCC1CC(OC(c1ccccc1)c1ccccc1N)C2 (stereo not shown)	-68.5%
CCC(=O)c1ccc(OCC(O)CN2CCOCC2)cc1 (stereo not shown)	7.44%
CC(NC(=O)Nc1ccc(Cl)cc1)C1CCCO1 (stereo not shown)	7.05%
CC(C(=O)Nc1ccccc1-c1ccccc1)N1CCN(C(=O)c2ccccc2)CC1 (stereo not shown)	-66.9%
Cl.c1ccc2c(c1)nc(N1CCCCC1)c1ccccc12	-2.67%
O=C(Nc1cccc(C(=O)N2CCN(Cc3ccccc3)CC2)c1)c1ccccc1	-16.7%
CCC(C)[C@H](NC(=O)Nc1ccc(S(N)(=O)=O)cc1)C(=O)OC (stereo partly shown)	13.1%
Fc1ccccc1N1CC(c2ccccc2)C(c2cccs2)=N1 (stereo not shown)	9.56%
COc1cc(OC)cc(-c2cc3nc(C)c(CCC(=O)O)c(C)n3n2)c1	26%
COc1cccc(CN2C(=O)C(C)N(C(=O)c3ccccc3)c3ccccc32)c1 (stereo not shown)	-5.44%
COc1cccc(NC(=S)N(CCCN2CCOCC2)Cc2cn(C)c3ccccc23)c1	-10.7%
COc1cc(C(=O)N2CCN(c3ccccc3OC)CC2)c([N+](=O)[O-])cc1OC	18.5%
COc1cc(C(C)=O)ccc1OCC(=O)Nc1ccc(Cl)c(S(=O)(=O)N2CCOCC2)c1	-66.7%
NC(=O)c1ccccc1NC(=O)CN1CCOCC1	7.22%
C=CCNC(=O)/C(=C/c1cccc([N+](=O)[O-])c1)NC(=O)c1ccccc1	-31.2%
